Most compounds without a hit are left out; they make up all but 3.2% or so of the library.
SMARCA2 act: increases SMARCA2 function in MMTV reporter cells. MG213 cells, MMTV-luciferase reporter, dexamethasone, overnight. activation, % at 9.1 µM. 370,000 tested, 1% active. AID 652017; in the data active = activation above about 7.8%;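 also: 0% = vehicle wells and 100% = reference activator wells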
CDK5 inh: blocks human CDK5/p35 kinase activity. Q00535+Q15078. Recombinant CDK5/p35, ADP-Glo luminescence, 60 min. inhibition, % at 10 µM. 330,000 tested, 0.01% active. AID 488839;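 active = highest replicate inhibition of at least 50% and at least 75% of replicates reaching 50%; inconclusive = only one of the two criteria met; inactive = both criteria failed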;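 also: plate controls were DMSO neutral control for no effect and GW8510 at 10 µM for full effect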
Dyrk1A ADPGlo: inhibitors of rat Dyrk1A kinase; Q63470; ADP-Glo luminescence, NFATc1 peptide; inhibition, % at 12.5 µM; 310,000 tested, 0.43% active; AID 504441; in the data active = inhibition above about 50%;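 also: plate controls were vehicle with enzyme for no effect and no enzyme for full effect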
dFosB activator: mouse delta FosB homodimer activation | P13346 | purified delta FosB, TAMRA-CDK5 oligo fluorescence polarization; percent of positive-control signal above neutral wells | activation, % at 25 µM | 340,000 tested, 0.99% active | AID 493131;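 active = mean activation above about 17%, with every replicate also reaching it, limit read from the data, passing the limit was not always enough; inconclusive = only one of the two conditions met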
Target sequence (P13346 whole entry, looked up): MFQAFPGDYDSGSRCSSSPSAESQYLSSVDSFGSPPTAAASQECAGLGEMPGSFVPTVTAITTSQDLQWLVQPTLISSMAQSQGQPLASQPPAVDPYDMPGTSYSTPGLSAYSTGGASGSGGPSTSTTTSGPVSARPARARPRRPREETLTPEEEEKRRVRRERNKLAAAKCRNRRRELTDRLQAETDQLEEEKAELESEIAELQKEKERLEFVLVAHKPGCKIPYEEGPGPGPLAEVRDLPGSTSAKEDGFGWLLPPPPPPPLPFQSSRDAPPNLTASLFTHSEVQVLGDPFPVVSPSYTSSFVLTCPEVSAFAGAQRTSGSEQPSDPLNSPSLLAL
Rtt109 HAT inh: C. albicans Rtt109 histone acetyltransferase inhibition; AID 540336; purified Rtt109/Vps75, ThioGlo CoA-SH fluorescence, 4 h; Q5AAJ8; inhibition, % at 34.9 µM; 330,000 tested, 0.16% active;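 active = inhibition of at least 50% in every replicate; inconclusive = best replicate reaches 50% inhibition but some replicates fall short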
esBAF inh: SWI/SNF esBAF complex inhibition; mouse ES cells, Bmi1-luciferase knock-in reporter, 24 h; 100% = twice the neutral-well signal; reporter increase, % at 12.5 µM; 350,000 tested, 2% active; in the data active = activation above about 40%; inconclusive = no clear call, values can overlap the other calls;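 also: 0% = median of the plate's neutral control wells and 100% = double that signal; a rise in the Bmi1 reporter signal indicates esBAF inhibition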
SMARCA2 act conf: confirmation of SMARCA2 (BRM) function activators. shares compounds with SMARCA2 act. MG213 cells, MMTV-luciferase with dexamethasone, luminescence, overnight; MG213 cells expressing E1A, Rb sequestered; DMSO wells 0%, reference activator 100%. activation, % at 9.1 µM. 3,500 tested, 30% active. AID 652260;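 active = activation above its plate's cutoff, the mean activation of tested wells plus 3 SD, cut at about 7.9% in these data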
GAL4-VP16 Luc: GAL4-VP16 reporter activation counter-screen; shares compounds with SMARCA2 act; HEK293 GAL4-VP16 pG5luc reporter, luciferase luminescence; scaled: DMSO wells 0%, SAHA wells 100%; activation, % at 9.1 µM; 3,500 tested, 41% active;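 active = activation above the solvent-only control well mean plus 3 SD, averaged across control plates, cut at about 5.2% in these data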
Active calls of the source: *; ? = inconclusive; nt = no result given.

SMILES	SMARCA2 act	CDK5 inh	Dyrk1A ADPGlo	dFosB activator	Rtt109 HAT inh	esBAF inh	SMARCA2 act conf	GAL4-VP16 Luc
CC(=O)Oc1ccc(C)cc1-n1nc2ccccc2n1	5	0	0	-3	0	40	nt	nt
Cc1ccc(/C=C/c2nnc(-c3cccc(C)c3)o2)cc1	9.3*	0	-3	0	7	53*	2	1
Cc1noc(C)c1S(=O)(=O)Nc1ccc2c(c1)CC(=O)N([C@@H](C)CO)C[C@@H](C)[C@@H](CN(C)Cc1ccc(C(=O)O)cc1)O2	nt	nt	nt	nt	nt	3	nt	nt
COC(=O)c1c(C)[nH]c(C(=O)/C=C/c2ccccc2Cl)c1C	5	-1	-1	2	-6	nt	nt	nt
O=C(Nc1ccc2c(c1)OCCO2)c1cccs1	4	0	8	1	0	8	nt	nt
CN1c2ccc(-c3ccc(C#N)cc3)cc2[C@H]2[C@H](CCN2S(=O)(=O)c2cccc(F)c2)[C@H]1CO	nt	nt	nt	nt	nt	-31	nt	nt
CC(C)NC(=O)N1C[C@@H]2[C@H](c3ccccc31)[C@@H](CO)N2C(=O)Nc1cccc(F)c1	nt	nt	nt	nt	nt	-4	nt	nt
Fc1ccc(N/N=C/c2cccnc2)c(F)c1	8.4*	0	1	2	5	nt	1	1
CC(C)c1ccc(NCCC(=O)c2cccs2)cc1	1	2	-2	-1	9	nt	nt	nt
C[C@H](CO)N1C[C@H](C)[C@H](CN(C)Cc2ccc(F)cc2)Oc2cc(C#CC3CC3)ccc2S1(=O)=O	nt	nt	nt	nt	nt	-5	nt	nt
CC(C)NC(=O)N1CCCCN2[C@H](CO)[C@@H](c3ccc(C#CC4CC4)cc3)[C@@H]2C1	nt	nt	nt	nt	nt	4	nt	nt
O=C(C[C@@H]1C[C@H]2c3cc(NC(=O)c4ccc5c(c4)OCO5)ccc3O[C@H]2[C@H](CO)O1)NCc1cccnc1	nt	nt	nt	nt	nt	4	nt	nt
O=C(CN1C(=O)CS/C1=C\c1nc(-c2ccc(Cl)cc2)cs1)Nc1cccnc1Cl	-1	-1	-1	-2	-14	nt	nt	nt
NC1=NC(=Nc2cccc(S(N)(=O)=O)c2)c2ccccc21	5	-2	-5	-2	-12	0	nt	nt
CCOC(=O)C1CCN(Cc2nc3ccc([N+](=O)[O-])cc3c(=O)n2-c2ccc(OC)cc2OC)CC1	9.1*	-1	2	-10	-2	48*	0	2
CC(c1nccs1)N(C)C(=O)CCc1nnc(-c2ccc(-c3ccccc3)cc2)o1 (configuration not stated)	-8	-2	nt	-16	9	nt	nt	nt
OCC1OC(n2cnc3c(/C=C(\O)c4ccccc4)ncnc32)C(O)C1O (configuration not stated)	8.9*	0	8	-5	1	nt	-2	3
CCC(=O)N[C@@H]1CC[C@H](CCNS(=O)(=O)c2ccc(Cl)cc2)O[C@@H]1CO	nt	nt	nt	nt	nt	5	nt	nt
COc1ccc(-c2nn(-c3ccccc3)cc2/C=N/Nc2cccc(C(=O)O)c2)cc1	9.1*	0	6	-18	19	47*	-3	2
O=C(C[C@@H]1C=C[C@@H](NS(=O)(=O)c2ccc(F)cc2)[C@H](CO)O1)NC1CCCCC1	nt	nt	nt	nt	nt	5	nt	nt
CC(=O)c1ccc(/C=C/c2nc3ccccc3n2C)o1	8.8*	nt	nt	nt	nt	nt	23*	12*
Cc1ccc(-n2c(C)csc2=N)cc1	8.7*	-1	5	7	10	35	8	19*
Cc1ccccc1NC(=O)c1onc2c1CCCC2	8.2*	2	10	5	-12	27	7	8.1*
CC(=O)Nc1cc(-c2ccc(F)cc2)[nH]n1	11*	8	8	-5	-16	nt	0	1
O=C(O)CCSc1ncnc2sc(-c3ccccc3)cc12	-11	2	17	-31	0	-82	nt	nt
SMILES	SMARCA2 act	CDK5 inh	Dyrk1A ADPGlo	dFosB activator	Rtt109 HAT inh	esBAF inh	SMARCA2 act conf	GAL4-VP16 Luc
C=CCS/C(N)=N\N=C\c1c(O)ccc2ccccc12	12*	3	-1	-4	-7	?	12*	8.7*
CCc1nc2c(nnn2Cc2ccc(F)cc2)c(=O)[nH]1	0	0	-3	4	-14	-6	nt	nt
O=C(O)c1cccc(NC2=Nc3cccc4cccc2c34)c1	9.9*	-2	20	-4	-10	26	10*	9.4*
Cc1cccc(NC(=O)c2onc3c2CCCC3)n1	2	4	2	-10	-14	nt	nt	nt
CC1=Nn2c(nc3sc4c(c3c2=O)CCCC4)SC1	10*	2	-7	-4	4	nt	0	1
CCNS(=O)(=O)c1ccc(OCCNS(C)(=O)=O)cc1	8.1*	2	-1	6	29	-1	0	0
CN1CCCC1CCNc1ccc2sc3ccccc3c(=O)c2c1 (configuration not stated)	11*	1	43	14	20	-2	14*	7.5*
CNc1ncnc2c1ncn2[C@@H]1O[C@H](CO)[C@@H](O)[C@H]1O	8.4*	0	3	1	8	-8	0	1
Cc1ccc(C)c(NC(=O)c2ccc3ccccc3n2)c1	7	0	6	-4	1	6	nt	nt
c1ccc(-c2cc(NCCN3CCCCC3)c3ccccc3n2)cc1	25*	0	3	8	0	-10	78*	0
Cc1cccc(-c2noc(CCc3ccccc3)n2)c1	11*	0	2	-4	-5	63*	4	6.7*
N#Cc1ccc(-c2ccc3c(c2)[C@@H]2[C@@H](CCN2S(=O)(=O)c2cccc(F)c2)[C@@H](CO)N3)cc1	nt	nt	nt	nt	nt	-1	nt	nt
C[C@@H]1CN([C@@H](C)CO)C(=O)c2cc(NC(=O)c3ccncc3)ccc2O[C@@H](C)CCCCO[C@H]1CN(C)C(=O)Nc1ccc2c(c1)OCO2	nt	nt	nt	nt	nt	7	nt	nt
C[C@H]1CN([C@@H](C)CO)C(=O)c2cc(NS(=O)(=O)c3ccccc3)ccc2O[C@@H]1CN(C)C(=O)Nc1ccc(C(F)(F)F)cc1	nt	nt	nt	nt	nt	2	nt	nt
CC(C)N1CCCCC(NC(=O)c2cccc(C(F)(F)F)c2)C1=O (configuration not stated)	8.8*	nt	nt	nt	nt	nt	1	0
Cn1c(SCC(=O)N2c3ccccc3Sc3ccccc32)nc2ccccc21	0	0	-2	2	6	nt	nt	nt
